Source: PubChem
Many of the other results were omitted from the sample, so hits are more common in it than they were.
IDE exosite inh: displaces the probe from the exo-site of human IDE | AID 1259349 | P14735 | 17,000 tested, 6.3% active | purified IDE, FL-6b probe fluorescence polarization; active compounds read low | z-score at 20 µM;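 active means z-score of -3 or lower, meaning strong loss of probe binding signal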;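 further: His-tagged human IDE residues 42-1019 made in E. coli with 30 nM FL-6b probe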
Active calls of the source: *; ! = not confirmed by another sample.

SMILES	IDE exosite inh
COc1ccccc1-c1ccc([C@H]2[C@@H](CO)N3CCCCN(C(=O)NC4CCCC4)C[C@@H]23)cc1	-9.3*
Cc1ccc(-c2ccc([C@H]3[C@H](CO)N4C(=O)CN(C(=O)NC(C)C)C[C@@H]34)cc2)cc1	-0.41
O=C(CN1CCOCC1)N1CCCCN2[C@@H](CO)[C@H](c3ccc(-c4ccccc4F)cc3)[C@@H]2C1	-0.34
COc1ccc(C#Cc2ccc([C@@H]3[C@@H](CO)N4C(=O)CN(C(C)=O)C[C@@H]34)cc2)cc1	3.9
Cc1ccc(-c2ccc([C@@H]3[C@H]4CN(C(=O)c5ccncc5)CCCCN4[C@H]3CO)cc2)cc1	-2.6
C/C=C/c1ccc([C@@H]2[C@@H](CO)N(C(=O)NCCC)[C@H]2CNC(=O)C2CC2)cc1	1.7
CS(=O)(=O)N1CC(=O)N2[C@H](CO)[C@@H](c3ccc(C#Cc4cccc(F)c4)cc3)[C@H]2C1	-1.1
O=C(NC1CCCCC1)N1CC(=O)N2[C@@H](CO)[C@H](c3ccc(/C=C/c4ccccc4)cc3)[C@@H]2C1	-7.4*
C[C@@H]1CN([C@H](C)CO)C(=O)c2ccccc2-c2ccccc2CO[C@@H]1CN(C)S(=O)(=O)c1cccc(C#N)c1	-0.39
COc1cccc(-c2ccc([C@H]3[C@H](CO)N4C(=O)CN(C(=O)C5CCC5)C[C@@H]34)cc2)c1	-6.8*
COc1cccc(-c2ccc([C@H]3[C@H]4CN(Cc5cncnc5)CCCCN4[C@H]3CO)cc2)c1	-2
CN(C)C(=O)C[C@H]1C[C@@H]2c3cc(NC(=O)c4cccnc4)ccc3O[C@@H]2[C@@H](CO)O1	-0.27
O=C(Nc1ccccc1F)N1[C@@H]2CNC[C@H]1C2c1ccc(-c2ccccc2)cc1 (stereo partly drawn)	3
Cc1ccc(S(=O)(=O)N[C@@H]2CC[C@@H](CC(=O)NCc3ccncn3)O[C@@H]2CO)cc1	0.42
COc1ccc(-c2ccc([C@H]3[C@@H](CO)N4C(=O)CN(C(=O)C5CCCC5)C[C@H]34)cc2)cc1	-7.7*
N#C[C@H]1[C@@H](c2ccc(C#Cc3ccccc3F)cc2)[C@@H](CO)N1C(=O)C1CCOCC1	-3.7*
COc1ccc2c3c([nH]c2c1)[C@H](CO)N(Cc1ccncc1)CC31CN(C(=O)CN(C)C)C1	-0.94
CCCC#Cc1ccc([C@@H]2[C@H]3CN(C(=O)CN4CCOCC4)CC(=O)N3[C@H]2CO)cc1	4.2
Cc1ccccc1-c1ccc(C2[C@H]3CNC[C@@H]2N3S(=O)(=O)c2ccccc2)cc1 (stereo partly drawn)	-1.5
O=C(Nc1ccccc1F)N1CCCCN2[C@H](C1)[C@H](c1ccc(/C=C/c3ccccc3)cc1)[C@@H]2CO	-0.83
Cc1noc(C)c1S(=O)(=O)Nc1ccc2c(c1)CC(=O)N([C@H](C)CO)C[C@H](C)[C@@H](CN(C)Cc1ccc(Oc3ccccc3)cc1)O2	-3.6*
CO[C@H]1CN(C)C(=O)c2cc(NC(C)=O)ccc2OC[C@@H](C)N(S(C)(=O)=O)C[C@@H]1C	0.62
C[C@@H]1CC=CC[C@H](c2ccc3c(c2)OCO3)NC(=O)[C@H](C)N(C)C(=O)c2ccccc2O1 (mixture of isomers)	-0.33
CCCC#Cc1ccc([C@@H]2[C@@H](CO)N3CCCCN(Cc4ccncc4)C[C@H]23)cc1	3.3
C[C@@H](O)C#Cc1ccc([C@@H]2[C@@H](CO)N3CCCCN(C(=O)Nc4ccccc4)C[C@H]23)cc1	3.5
SMILES	IDE exosite inh
COc1ccc([C@@H]2C/C=C\C[C@@H](c3ccc(F)cc3)NC(=O)CCC(=O)N2)c(OC)c1	-0.64
COCC#Cc1ccc([C@H]2[C@@H](CO)N3CCCCN(Cc4ccncc4)C[C@H]23)cc1	3.8
COc1cccc(-c2ccc([C@@H]3[C@@H](CO)N4C(=O)CN(C(=O)C5CCC5)C[C@H]34)cc2)c1	-4.3*
COCC#Cc1ccc([C@H]2[C@@H](CO)N3C(=O)CN(C(=O)Nc4ccc(F)cc4)C[C@H]23)cc1	2.6
COc1ccccc1C#Cc1ccc([C@H]2[C@@H](CO)N(C(=O)C3CC3)[C@H]2C#N)cc1	-7.5*
COCC(=O)N1[C@@H](C#N)[C@@H](c2ccccc2)[C@@H]1CO	1.6
C[C@H]1CN([C@@H](C)CO)C(=O)c2ccccc2-c2ccccc2CO[C@@H]1CN(C)Cc1cccnc1	0.82
O=C1Nc2ccccc2OCc2cn(nn2)CC[C@H]1Cc1ccc(-c2ccccc2)cc1	-0.78
O=C(Nc1ccc(F)cc1)N1CC(=O)N2[C@H](CO)[C@@H](c3ccc(C#CC4CC4)cc3)[C@@H]2C1	2.9
COc1ccc(C#Cc2ccc([C@@H]3[C@@H](CO)N4C(=O)CN(C(=O)c5cccnc5)C[C@H]34)cc2)cc1	0.11
COc1ccccc1-c1ccc([C@@H]2[C@H](C#N)N[C@@H]2CO)cc1	-9.3*
COc1ccc(CN2CC3(CN(C(=O)Cc4ccccc4)C3)c3c([nH]c4cc(OC)ccc34)[C@@H]2CO)cc1	-1.7
COCC(=O)N1CCCCN2[C@H](CO)[C@@H](c3ccc(-c4ccccc4)cc3)[C@H]2C1	0.76
N#C[C@@H]1[C@H](c2ccc(C#Cc3ccccc3F)cc2)[C@H](CO)N1C(=O)C1CCOCC1	-6.4*
Cc1noc(C)c1S(=O)(=O)Nc1ccc2c(c1)CC(=O)N([C@@H](C)CO)C[C@H](C)[C@@H](CN(C)Cc1ccc(Oc3ccccc3)cc1)O2	-4.3*
CN(C)CC#Cc1ccc([C@H]2[C@@H](CO)N3CCCCN(C(=O)Nc4cc(F)ccc4F)C[C@H]23)cc1	2.3
O=C(C[C@H]1C[C@@H]2c3cc(NC(=O)C4CCOCC4)ccc3O[C@@H]2[C@H](CO)O1)NCc1cccnc1	1.2
COCC(=O)N1CC(=O)N2[C@H](CO)[C@H](c3ccc(C#CC(C)C)cc3)[C@@H]2C1	1.1
Cc1cccc(-c2ccc([C@@H]3[C@@H](CO)N4CCCCN(S(=O)(=O)c5cn(C)cn5)C[C@H]34)cc2)c1	-0.7
COc1ccc2c3c(n(C)c2c1)[C@H](CO)NCC31CN(S(=O)(=O)c2ccc(C)cc2)C1	0.13
CCC(=O)N1CCCCN2[C@H](CO)[C@H](c3ccc(C#Cc4ccccc4F)cc3)[C@H]2C1	-1.1
O=C(N[C@H]1CC[C@@H](CC(=O)N2CCOCC2)O[C@H]1CO)c1cccc(F)c1	0.56
C[C@@H](NC(=O)C[C@@H]1CC[C@H]2[C@@H](COc3ccc(NC(=O)C4CCOCC4)cc3C(=O)N2C)O1)c1ccccc1	-1.3
COc1ccc(NC(=O)N2CCCCN3[C@@H](CO)[C@H](c4ccc(-c5ccccc5C)cc4)[C@@H]3C2)cc1	-10*
Cc1ccc(-c2ccc([C@H]3[C@H](CO)N4CCCCN(C(=O)c5ccncc5)C[C@@H]34)cc2)cc1	-0.74
O=C(c1ccccc1)N1CC(=O)N2[C@H](C1)[C@@H](c1ccc(C#Cc3ccccc3)cc1)[C@@H]2CO	0.44
O=C(Nc1ccccc1)N1CC(=O)N2[C@@H](CO)[C@H](c3ccc(C#Cc4cccnc4)cc3)[C@@H]2C1	0.25
COc1ccccc1-c1ccc([C@@H]2[C@@H](CO)N3CCCCN(C(=O)NC4CCCC4)C[C@@H]23)cc1	-4.7*
CN(C)C(=O)c1cccc(-c2ccc3c(c2)[C@H]2[C@H](CCN2Cc2nccs2)[C@H](CO)N3)c1	-0.13
